Here are results for 13 molecules from PubChem BioAssay.

The source made the active and inactive calls.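 Rule for the calls, unless noted: active = visually confirmed hit in the image check and inhibition above 20%; inconclusive = visually confirmed hit but inhibition not above 20%; inactive = no visual hit in the image check.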

Assay [1] can be described thus: inhibitors of TNFa-induced NFkB p65 translocation, primary screen, imaging, HUVEC, MLSMR starter and 10KST1 sets (AID 438;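 active = inhibition above 20% together with a positive visual image hit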;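 note: compound added about 3h40 before a 20 min TNFalpha stimulation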;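 for inhibition: signal is the nuclear over cytoplasmic p65 intensity ratio per well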). As to conditions: HUVEC TNFa-induced p65 nuclear translocation; cell count: measured here: nuclei count (cytotoxicity indicator), at 2.08 µM; inhibition: at 2 µM, stronger effect = higher value, 0% TNFa-plus-vehicle, 100% no-TNFa wells.
The nature of assay [2]: reduction of polyQ htt aggregates in cells – imaging, exon1htt(103Q)mCFP cells, high-content imaging, primary screen (AID 483;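 active = visual image review flags a hit and inhibition of aggregation exceeds 20%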;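 note: compound exposure lasted 3 days before fixation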;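 for nuclei count: percent of the per-plate median nuclei count of sample wells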). As to conditions: exon1htt(103Q)mCFP cell line, aggregate imaging, at 2 µM; inhibition of aggregation: stronger effect = higher value; nuclei count: measured here: cell count, toxicity.
Assay [3] can be described thus: endothelial E-selectin expression blockers – imaging, HUVEC, immunofluorescence, MLSMR starter and 10KST1 sets, primary screen (AID 487).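 For inhibition: signal is fraction of cell area covered by stained E-selectin grains.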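 For nuclei count: 100% = median nuclei count of all wells on the same plate.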 To be noted: HUVEC TNFalpha-induced E-selectin immunofluorescence imaging, at 2 µM; inhibition: stronger effect = higher value; nuclei count: measured here: cell number, toxicity.
For assay [4], the target named is Voltage-gated potassium channel subunit beta-2 (Rattus norvegicus) (UniProt P62483). The assay can be described thus: inhibitors of rat Kvbeta2 reductase activity – biochemical, NADPH fluorescence, primary screen (AID 622;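 active = fluorescence slope higher than the sample average by over 3 SD, cut at about -0.22 in these data, passing the limit was not always enough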;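 note: slope of raw intensity against log time taken from 70 to 1610 s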). As to conditions: recombinant KvBeta, 4-cyanobenzaldehyde reduction, at 10 µM, stronger effect = higher value.
Chain of Voltage-gated potassium channel subunit beta-2 (Rattus norvegicus) (P62483 whole entry, looked up): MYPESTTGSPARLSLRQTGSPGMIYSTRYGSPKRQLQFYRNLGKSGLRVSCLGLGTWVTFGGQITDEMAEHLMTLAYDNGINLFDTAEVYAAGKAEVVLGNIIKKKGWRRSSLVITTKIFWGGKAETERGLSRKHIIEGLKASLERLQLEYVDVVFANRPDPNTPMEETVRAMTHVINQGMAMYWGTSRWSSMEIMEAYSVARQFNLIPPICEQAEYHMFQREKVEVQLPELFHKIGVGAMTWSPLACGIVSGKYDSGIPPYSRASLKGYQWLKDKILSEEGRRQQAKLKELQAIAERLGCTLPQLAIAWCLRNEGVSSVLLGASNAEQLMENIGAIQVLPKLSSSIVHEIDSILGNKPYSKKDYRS
Assay [5] has the same target. The assay can be described thus: enhancers of rat Kvbeta2 NADPH turnover – biochemical, NADPH fluorescence, primary screen (AID 623;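 active = NADPH fluorescence slope more negative than the mean of all samples by about 3 SD, 99.7% confidence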;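 note: fluorescence intensity change per second fitted from 20 to 320 s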). As to conditions: Recombinant KvBeta, NADPH fluorescence decrease slope, 10 min; at 10 µM; stronger effect = lower value.
The target in assay [6] is Alpha-2C adrenergic receptor (Homo sapiens) (UniProt P18825). The assay can be described thus: compounds altering alpha2C-coupled GIRK flux – cell-based, HEK293 alpha2C/GIRK1/2, thallium flux, primary screen (AID 624;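 active = fluorescence slope after compound addition differing from the mean of all screened samples at 99.7% confidence, in either direction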;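 note: slope of fluorescence ratio to pre-addition baseline per second over 15 to 24 s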). To be noted: thallium flux BTC fluorescence, at 10 µM, actives lie on both sides.
Chain of Alpha-2C adrenergic receptor (Homo sapiens) (P18825 whole entry, looked up): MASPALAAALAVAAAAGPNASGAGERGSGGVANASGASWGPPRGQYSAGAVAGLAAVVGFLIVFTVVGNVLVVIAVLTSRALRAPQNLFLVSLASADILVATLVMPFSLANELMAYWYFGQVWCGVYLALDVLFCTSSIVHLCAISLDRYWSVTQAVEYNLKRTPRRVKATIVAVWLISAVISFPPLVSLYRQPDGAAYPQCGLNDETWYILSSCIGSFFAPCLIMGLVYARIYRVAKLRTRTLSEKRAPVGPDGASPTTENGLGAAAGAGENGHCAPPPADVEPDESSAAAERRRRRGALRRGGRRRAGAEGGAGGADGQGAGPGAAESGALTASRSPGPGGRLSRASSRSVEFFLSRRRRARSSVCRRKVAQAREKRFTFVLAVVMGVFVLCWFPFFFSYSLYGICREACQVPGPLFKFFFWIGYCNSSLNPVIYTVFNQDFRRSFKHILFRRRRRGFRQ
Assay [7] in a line: blockers of RIG-like receptor reporter activation – cell-based, Sendai virus stimulus, luciferase, 10K MLSCN set, TLR/RLR signaling modifier project, primary screen (AID 602276;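 active = inhibition at or above 50% at 10 µM; inactive = inhibition below 50%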;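 note: firefly luciferase from ISG56 promoter only with Renilla not read in this screen; 0% = Sendai virus plus DMSO and 100% = medium plus DMSO without virus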). To be noted: HEK293 RL24 IRF3 luciferase reporter, at 10 µM, stronger effect = higher value. In general terms: A reporter such as luciferase makes a cellular process visible.
Assay [8] can be described thus: TLR3 IRF3 reporter activation blockers – cell-based, poly I:C stimulus, luciferase, 10K MLSCN set, primary screen (AID 602277;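 active = inhibition of the reporter signal at or above 50%; inactive = inhibition below 50%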). To be noted: HEK293-TLR3 RL24 IRF3 luciferase reporter, at 10 µM, stronger effect = higher value.

With `COc1cccc(C(c2nnnn2CCc2ccccc2)N2CCN(c3ccccc3)CC2)c1OC` (stereo not drawn), the cell count in assay [1] is 605. In addition, the inhibition (commonly the relative decrease from the control value, in per cent) in assay [1] was -23.5% (inactive); in assay [3], 48.8% (inactive); in assay [7], 18.8% (inactive); in assay [8], 10.1% (inactive). Further, the inhibition of aggregation in assay [2] is -19.6% (inactive). The nuclei count stood at 94.9% in assay [2] and 91.6% in assay [3]. Further, the fluorescence slope in assay [4] was -0.516 (inactive). The NADPH fluorescence slope in assay [5] was -3e-06 (inactive). The slope in assay [6] was 0.00514 (inactive).
Turning to `Cc1cccc(CCNC(=O)C2CCCN(S(=O)(=O)c3cnc[nH]3)C2)c1` (stereo not drawn), the cell count in assay [1] was found to be 518. The inhibition in assay [1] is 16.1% (inactive); in assay [3], -107% (inactive); in assay [7], 30.1% (inactive); in assay [8], 8.46% (inactive). The inhibition of aggregation in assay [2] is 21.6% (inactive). For the same molecule, the figures for the nuclei count in assay [2] and in assay [3] were 89.8% and 107%, respectively. Besides, the fluorescence slope in assay [4] is -0.523 (inactive). Besides, the NADPH fluorescence slope in assay [5] was 6.1e-06 (inactive). The slope in assay [6] was 0.0065 (inactive).
As for `COc1ccc(C2CC(c3cccs3)n3nc(N)nc3N2)cc1` (stereo not drawn), the cell count in assay [1] is 619. The inhibition in assay [1] is -6.3% (inactive); in assay [3] it was -38.1% (inactive); in assay [7] it was -3.14% (inactive); in assay [8], -18.2% (inactive). Moreover, the inhibition of aggregation in assay [2] is 7.8% (inactive). Moreover, the nuclei count in assay [2] came to 122%; in assay [3] it was 118%. Besides, the fluorescence slope in assay [4] is -0.533 (inactive). Further, in assay [5], the NADPH fluorescence slope was -1.5e-05 (inactive). For the same molecule, the slope in assay [6] is 0.00849 (inactive).
Regarding `CC(C)c1nnc(NC(=O)c2ccc(N3C(=O)CCC3=O)cc2)s1`, the cell count in assay [1] came to 627. Also, the inhibition is -8% (inactive) in assay [1], -36.4% (inactive) in assay [3], 4.17% (inactive) in assay [7] and -7.88% (inactive) in assay [8]. In addition, in assay [2], the inhibition of aggregation is 13.9% (inactive). The nuclei count in assay [2] amounted to 110%; in assay [3], 119%. Besides, the fluorescence slope in assay [4] was -0.407 (inactive). For the same molecule, the NADPH fluorescence slope in assay [5] is 9.4e-07 (inactive). Further, the slope in assay [6] was 0.00608 (inactive).
For `O=C(CN1CCN(Cc2ccc3c(c2)OCO3)CC1)Nc1ccc2c(c1)OCCO2`, the cell count in assay [1] stood at 248. Further, the inhibition in assay [1] is -3% (inactive); in assay [3], -19.1% (inactive); in assay [7] it was 0.946% (inactive); in assay [8], 17.2% (inactive). For the same molecule, the inhibition of aggregation in assay [2] was 2.7% (inactive). The nuclei count in assay [2] came out at 75.7%; in assay [3] it was 85.5%. For the same molecule, the fluorescence slope in assay [4] was -0.583 (inactive). Further, the NADPH fluorescence slope in assay [5] is -4.2e-05 (inactive). Besides, the slope in assay [6] is 0.00576 (inactive).
Take `O=C(COc1ccccc1)NCC(c1cccs1)N1CCOCC1` (stereo not drawn): the cell count in assay [1] is 412. Moreover, the inhibition in assay [1] is 9% (inactive); in assay [3] it was -82.3% (inactive); in assay [7], -14.3% (inactive); in assay [8], -11.6% (inactive). Moreover, the inhibition of aggregation in assay [2] is 2% (inactive). Also, the nuclei count in assay [2] was determined as 101%; in assay [3], 112%. Moreover, in assay [4], the fluorescence slope was -0.453 (inactive). Also, in assay [5], the NADPH fluorescence slope is 0.000103 (inactive). In assay [6], the slope was 0.00649 (inactive).
Turning to `COCc1nnc(NC(=O)CCCOc2ccccc2)s1`, in assay [1], the cell count is 732. In addition, the inhibition was 2.1% (inactive) in assay [1], -11.3% (inactive) in assay [3], 1.61% (inactive) in assay [7] and 9.03% (inactive) in assay [8]. Also, the inhibition of aggregation in assay [2] is -7.8% (inactive). Also, the figures for the nuclei count in assay [2] and in assay [3] were 92% and 103%, respectively. Further, the fluorescence slope in assay [4] was -0.42 (inactive). In assay [5], the NADPH fluorescence slope is 9.1e-06 (inactive). Further, the slope in assay [6] is 0.00536 (inactive).
In the case of `Cc1csc2nc(CSc3ccc(Cl)cc3)cn12`, the cell count in assay [1] turned out to be 41. In addition, the inhibition was -8.7% (inactive) in assay [1], -112% (inactive) in assay [3], -42.1% (inactive) in assay [7] and -126% (inactive) in assay [8]. In assay [2], the inhibition of aggregation was -15% (inactive). Further, the nuclei count was 80.6% in assay [2] and 138% in assay [3]. For the same molecule, the fluorescence slope in assay [4] was -0.601 (inactive). Further, in assay [5], the NADPH fluorescence slope is -2e-05 (inactive). Moreover, in assay [6], the slope is 0.00271 (inactive).
`OCCNCCCCOc1ccccc1F`: the cell count in assay [1] was found to be 765. The inhibition in assay [1] was -1.5% (inactive); in assay [3], 33.1% (inactive); in assay [7], -4.78% (inactive); in assay [8], 2.08% (inactive). Moreover, the inhibition of aggregation in assay [2] was -2.5% (inactive). Moreover, the results for the nuclei count in assay [2] and in assay [3] were 91.8% and 91.1%, respectively. The fluorescence slope in assay [4] was -0.387 (inactive). Moreover, the NADPH fluorescence slope in assay [5] was 1.2e-05 (inactive). In assay [6], the slope was 0.00574 (inactive).
In the case of `Cc1cc(C)nc(Sc2ccc3nnc(C(F)(F)C(F)(F)C(F)(F)F)n3n2)n1`, the cell count in assay [1] came to 564. The inhibition was -21.1% (inactive) in assay [1], 4.1% (inactive) in assay [3], -0.722% (inactive) in assay [7] and 24.8% (inactive) in assay [8]. For the same molecule, in assay [2], the inhibition of aggregation is -9.9% (inactive). Also, the nuclei count is 115% in assay [2] and 99.7% in assay [3]. In assay [4], the fluorescence slope was -0.495 (inactive). Moreover, in assay [5], the NADPH fluorescence slope was -3.3e-05 (inactive). The slope in assay [6] was 0.00541 (inactive).
Take `CCOc1ccc(-c2nnn(CCC(=O)O)n2)cc1OC`: the cell count in assay [1] came to 429. Moreover, the inhibition in assay [1] is 6.5% (inactive); in assay [3], -108% (inactive); in assay [7] it was 18.1% (inactive); in assay [8] it was 9.91% (inactive). Further, the inhibition of aggregation in assay [2] is 15.2% (inactive). For the same molecule, the results for the nuclei count in assay [2] and in assay [3] were 64.5% and 118%, respectively. Also, the fluorescence slope in assay [4] was -0.612 (inactive). Moreover, the NADPH fluorescence slope in assay [5] is 1.3e-05 (inactive). In assay [6], the slope was 0.00471 (inactive).
`CCOC(=O)c1cc2c(=O)n3cccc(C)c3nc2n(CC2CCCO2)c1=NC(C)=O` (stereo not drawn): in assay [1], the cell count is 435. Besides, the inhibition was 28.2% (inactive) in assay [1], -17.2% (inactive) in assay [3], 3.59% (inactive) in assay [7] and 8.19% (inactive) in assay [8]. The inhibition of aggregation in assay [2] was -1.4% (inactive). The values for the nuclei count in assay [2] and in assay [3] were 117% and 114%, respectively. Besides, the fluorescence slope in assay [4] was -0.295 (inactive). Moreover, the NADPH fluorescence slope in assay [5] was -2.5e-05 (inactive). The slope in assay [6] is 0.00401 (inactive).
Regarding `CCOc1ccc(C(=O)OCc2nnc(-c3cccs3)o2)cc1OC`, the cell count in assay [1] is 737. Moreover, the inhibition in assay [1] is 7.1% (inactive); in assay [3] it was -51.1% (inactive); in assay [7], 12.1% (inactive); in assay [8] it was 27.5% (inactive). The inhibition of aggregation in assay [2] is 4.7% (inactive). The nuclei count in assay [2] is 101%; in assay [3], 137%. For the same molecule, in assay [4], the fluorescence slope is -0.603 (inactive). Moreover, in assay [5], the NADPH fluorescence slope was 1.9e-06 (inactive). For the same molecule, in assay [6], the slope was 0.00555 (inactive).
